Compound activity deposited in PubChem BioAssay by National Center for Advancing Translational Sciences (NCATS).
CCT modulator: cytosolic chaperonin activity modulation | purified chaperonin ATPase assay, HTRF ADP detection, 30 min | activity change, % (concentration not given with the values), hits read low | 360,000 tested, 0.3% active | AID 651819; in the data active = activity change below about -30%; note: % is set by controls: 0 for no effect and ±100 for the full control effect
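Enzyme 40 or 20 nM (batch-dependent) in Tris pH 7.4/KCl/MgCl2/DTT; cpd 76 uM single point; ATP 10 uM; 30 min 37 °C; Transcreener ADP HTRF detection, 30 min RT; ratio 665/615.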
aSyn yeast inh: rescues yeast growth from alpha-synuclein toxicity | Yeast expressing alpha-synuclein, growth rescue, BacTiter-Glo, 24 h | Potency, µM (top dose mostly 46.1 µM), for the others: top-dose growth rescue (activation), usual class: activators | 370,000 tested, 0.14% active | AID 652106; note: potency is the fitted concentration of half-maximal effect; % of control where 0% means no effect; nearly all actives have a fitted effect of over 65% in size
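Screening used galactose-induced yeast with toxic alpha-synuclein levels, exposed to compound for 24 hr at 30 deg C. Cell growth, read with BacTiter-Glo luminescence, gave the measured signal.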
Abeta rescue: restores growth of yeast expressing A-beta42 peptide; 410,000 tested, 0.063% active; yeast expressing A-beta42, growth rescue, OD600, 48 h; response scale: 0% DMSO, 100% iron-clioquinol control; Potency, µM (titrated, usually from 46.1 µM), actives largely listed as activators; note: potency is the fitted concentration of half-maximal effect; nearly all actives have a fitted effect of over 55% in size
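Yeast A-beta toxicity model in growth medium with pinned compounds, 48 h at 30 C; growth read as absorbance at 600 nm. Normalized to FeCl3/clioquinol equimolar mix (positive) and DMSO (negative).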
MmCpn inh: inhibitors of Methanococcus maripaludis chaperonin TRiC (MmCpn) | purified Mm-Cpn ATPase, ADP Transcreener TR-FRET | Potency, µM (titrated, usually from 76.9 µM), for inactives: at the top dose activity, negative = inhibition, hits mostly inhibitors | 330,000 tested, 0.031% active; note: potency is the fitted concentration of half-maximal effect; % is set by controls: 0 for no effect and ±100 for the full control effect; nearly all actives have a fitted effect of over 80% in size
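TR-FRET (320 nm excitation; 590 and 665 nm emission) reports ADP made from 10 uM ATP by 25 nM enzyme; compounds were preincubated 10 min, reaction run 30 min, both at 37°C.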
FUS yeast rescue: suppressors of FUS proteinopathy in yeast; Potency, µM (doses to about 76.6 µM), hits mostly activators; 390,000 tested, 0.24% active; S. cerevisiae FUS-expressing, growth rescue, OD600, 24 h;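 note: potency is the fitted concentration of half-maximal effect; plate controls were DMSO vehicle for no effect and reference control for full effect; nearly all actives have a fitted effect of over 55% in size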
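Yeast FUS proteinopathy model; galactose-induced FUS (2%), starting OD 0.005. Cpds in dilution series, 24hr, 30C, 99% humidity. Abs 600 nm growth. Pos ctrl CP55940 (top 92uM final); neg ctrl DMSO.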
TDP-43 yeast inh: inhibitors of TDP-43 toxicity in yeast | 410,000 tested, 1.8% active | TDP-43 expressing yeast growth rescue, BacTiter-Glo, 24 h | Potency, µM (top dose mostly 46.1 µM), for the others: top-dose growth rescue (activation), actives largely listed as activators; note: potency is the fitted concentration of half-maximal effect; % of control where 0% means no effect; nearly all actives have a fitted effect of over 50% in size
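Growth rescue of TDP-43-toxic yeast measured as ATP luminescence (BacTiter-Glo). Cells grown to mid-log in raffinose, induced in galactose at OD600=0.02, exposed to compound 24 hr at 30 deg C.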
* hit, by the source's call; i = inactive; ? = inconclusive; . = not tested or not shown; ! = not active in a repeat; [ ] = another dose, or the depositor's remark. Sampled rows, rich in hits. Any-hit rate of the full collection: about 2.3%. Unless noted, calls come from the whole dose curve; as a rule, active = well fitted curve in the direction sought with a large enough effect; inconclusive = small, poorly fitted or top-dose-only effect, or another doubt; inactive = no such curve, though single readings can be large; an effect the other way counts as inactive or inconclusive.

SMILES	CCT modulator	aSyn yeast inh	Abeta rescue	MmCpn inh	FUS yeast rescue	TDP-43 yeast inh
COc1cc(NC(=O)c2ccccc2)c(C)cc1NC(=O)CSc1nnc(-c2ccccc2F)n1-c1ccc(C)cc1	.	.	.	.	10µM*	.
COc1ccccc1-c1cc(NC=O)c2ncc(-c3ccc(S(C)(=O)=O)cc3)n2c1	0	0%	i	.	?	12%
O=C(Nc1nc(-c2ccccn2)cs1)c1ncc(Cl)c(Cl)c1Cl	-3	7.9µM*	i	-3%	i	3.5µM*
COc1cccc(C2=CC(=O)C[C@H](c3ccc(Cl)cc3)C2)c1	-1	11%	i	-1%	?	13µM*
O=S(=O)(NCCSCc1ccc(Cl)cc1Cl)c1ccc2c(c1)OCCO2	1	22%	i	-1%	i	?
O=C(Cc1ccc(OCCC2CCCCC2)cc1)NO	.	5.6µM*	.	.	.	.
CCCCOc1ccc(C(=O)NC2CCCCN(C(C)C)C2=O)cc1 (configuration not stated)	.	.	.	.	i	.
COc1ccc([C@@]23CCN=C2c2[nH]c4ccccc4c2CCN3)c(N)c1	.	.	.	.	i	.
O=C(NCc1nc2ccccc2[nH]1)C1=C[C@H](c2ccccc2)C[C@H](OCc2ccc(CO)cc2)O1	2	3%	i	.	i	22%
Cc1nc2ccccc2nc1-c1csc(-c2ccccc2)n1	.	-4%	.	.	.	.
N#Cc1nc(/C=C/c2ccc(F)cc2)oc1N1CCCCCC1	.	.	i	.	i	11µM*
COc1ccc(OCC(=O)Nc2cc(OC)cc(OC)c2)cc1	-46*	2%	i	3%	i	9%
C=C1C=C(C(F)F)n2ncc(C(=O)Nc3ccc(C(C)CC)cc3)c2N1 (configuration not stated)	.	.	.	1%	.	.
Cc1ccccc1NS(=O)(=O)c1ccc2[nH]c3c(c2c1)CCCCC3	.	?	i	.	35µM*	?
COC(=O)c1oc2ccc(OC)cc2c1N	1	-5%	i	1%	i	-6%
Cc1ccnc(NC(=O)C2CCN(S(=O)(=O)c3ccc4ccccc4c3)CC2)c1	-4	4%	i	1%	i	8%
CSc1nn(Cc2cccc(F)c2)c(N(C(C)=O)C(C)=O)c1S(=O)(=O)c1ccccc1	.	.	i	.	i	35µM*
COc1ccc(N=Cc2nc(-c3ccco3)oc2O)cc1	-4	-7%	i	-6%	i	7.1µM*
COC(=O)c1cc(C(=O)c2cccc(Cl)c2Cl)cn1C	-2	13%	i	0%	i	18µM*
CCN1CCN(CC(=O)n2c3c(c4ccccc42)CC(C)CC3)CC1 (configuration not stated)	2	-5%	i	0%	i	-11%
COc1cccc(C(C)(O)c2nc(-c3csc4ccccc34)cs2)c1 (configuration not stated)	2	-1%	i	.	i	35µM*
O=C(C1=C(O)/C(=C/c2ccc(O)cc2)CCC1)C(F)(F)F	-3	-29%	i	0%	i	22µM*
O=C(CCCn1c(=O)c2cccn2c2cccnc21)NCCc1ccc(Cl)cc1	0	-11%	i	-2%	i	22µM*!
CCOC(=O)c1cccc(NC(=O)CN(C)S(=O)(=O)c2ccc(Br)s2)c1	.	.	.	.	i	.
CCOc1ccc(NC(=O)CC2CC(C)(C)OC2=O)cc1 (configuration not stated)	-1	8%	i	2%	i	3%
SMILES	CCT modulator	aSyn yeast inh	Abeta rescue	MmCpn inh	FUS yeast rescue	TDP-43 yeast inh
COc1cccc(Cn2nnc(C(=O)NCc3ccc(Cl)cc3Cl)c2N)c1	.	.	i	.	i	16%
COc1cc(-c2ccno2)ccc1S(=O)(=O)N1CCN(c2ccc(F)cc2)CC1	.	.	i	.	i	25%
COc1ccc(-c2oc3ccccc3c2C(=O)Oc2ccccc2)cc1	1	17%	i	-9%	i	3.5µM*
CC(=O)Nc1nc(-c2ccc(Cl)cc2)ns1	0	-18%	i	0%	.	13µM*
O=C(Nc1ccc2[nH]ccc2c1)c1cc(-c2ccc(Cl)cc2)nc2ccccc12	.	.	.	.	i	.
O=C(NCCN1CCOCC1)c1c(O)nc2ccccn2c1=O	-72*	0%	i	-2%	i	-10%
CC(=O)c1cc(-c2cc3ccccc3o2)c(=O)n2c1CCC2	.	.	.	.	i	.
CC1CCCCC1NC(=O)COC(=O)c1ccc(N(C)C)cc1 (configuration not stated)	0	6%	i	1%	i	16µM*
CCCN1CCC(NC(=O)CCc2nnc(-c3ccccc3)o2)CC1	-70*	-6%	i	0%	i	-8%[0.397 µM]
COc1ccc(N2CC(C(=O)N3CCC4(CC3)CC(=O)c3ccccc3O4)CC2=O)cc1 (configuration not stated)	-56*	4%	i	2%	i	25%
c1coc(-c2nnc3n2N=C(c2ccc4ccccc4c2)CS3)c1	.	.	.	.	i	.
COC(=O)[C@@]1(Cc2ccc(F)cc2)[C@H]2c3cc(C(=O)N(C)C)n(CC4CC4)c3C[C@H]2CN1C(=O)c1ccccc1	0	9%	i	.	25µM*	9%
NC(N)=Nc1ccc(/C=C2\C=Cc3ccccc32)cc1	.	-14%	.	.	.	.
COc1ccc(CNC(=O)C2CCCN(c3nc4ccccc4o3)C2)cc1 (configuration not stated)	.	.	.	.	i	.
COc1ccc([C@H]2CC(=O)C=C(c3cccc(CO)c3)C2)cc1OC	0	5%	i	1%	i	18%
CC(C)CCNC(=S)Nc1ccc(Br)cc1	-2	-33%	i	?	.	?
COc1ccc(-n2ncc(C(=O)NCc3ccccc3)c2C2CCN(C(=O)OC(C)(C)C)CC2)cc1	.	.	i	.	?	13%
COCc1cn(-c2ccc3c(c2)[C@]2(CC(=O)N(C)C2c2ccccc2)C(=O)N3CC(C)C)nn1 (some centres not stated)	.	.	.	.	i	.
CCC[C@@H](/C=C/C(=O)OC(C)(C)C)Sc1ccc(N)cc1	.	.	.	.	i	.
CC(C)CN(C)c1ccc(/C=C2\C=Cc3ccccc32)cc1	.	19%	.	.	.	.
CC1Nc2ncnc(N3CCN(c4ccccc4)CC3)c2N(Cc2ccc(Cl)cc2)C1=O (configuration not stated)	-1	?	i	-2%	20µM*	?
